G9a inh – G9a (human) methyltransferase inhibition | Q96KQ7 | AID 504332 | Potency, µM (highest dose often 102 µM), for the others: at the top dose activity, negative = inhibition, most hits filed as inhibitors | G9a H3K9 monomethylation, AlphaScreen, 2 h | 8.8% of 350,000 active; note: % is set by controls: 0 for no effect and ±100 for the full control effect; nearly all actives have a fitted effect of over 75% in size
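Methyltransferase reactions run at room temperature for 2 h (20 nM enzyme, 500 nM biotin-H3K9 peptide, 20 uM SAM) after a 15 min compound preincubation; product detected by AlphaScreen beads and anti-H3K9me1 antibody.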
Sfp PPTase inh – Sfp phosphopantetheinyl transferase inhibition; 3.5% of 310,000 active; Q9F4F7; Potency, µM, for the others: largest response in the series, negative = inhibition, actives largely listed as inhibitors; AID 1490; Biochemical Sfp PPTase activity, qHTS;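 note: the enzyme is Sfp with the accession as filed and its product quenches rhodamine fluorescence; 0% = enzyme reaction without inhibitor and -100% = no enzyme wells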
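With Hepes-Na pH 7.6 buffer containing 10 mM MgCl2, Sfp (15 nM) modified BHQ-2-YbbR (12.5 uM) using rhodamine-CoA (5 uM). Two reads 30 minutes apart at 525/598 nm yielded each well's rate.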
HP1b binding inh – blocks HP1-beta chromodomain binding to methylated histone tails. P83916. AlphaScreen HP1-beta / biotin-H3K9me3 peptide binding. Potency, µM (doses to about 114 µM), for the others: top-dose activity change, negative = inhibition, hits mostly inhibitors. 0.56% of 390,000 active; note: nearly all actives have a fitted effect of over 70% in size
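HP1-beta protein (50 nM final) preincubated 30 min at room temperature with biotinylated H3(1-18)K9me3 peptide (50 nM) in PBS pH 7.4, 0.01% Tween-20, then compound added for 30 min. AlphaScreen streptavidin donor/nickel chelate acceptor beads (10 ug/mL final), 30 min dark, luminescence read.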
BAZ2B block – blocks human BAZ2B | Q9UIF8 | AlphaScreen BAZ2B-H3K14Ac peptide displacement | Potency, µM (titrated, usually from 114 µM), for inactives: at the top dose activity change, negative = inhibition, actives largely listed as inhibitors | 4.4% of 360,000 active | AID 504333; note: % is set by controls: 0 for no effect and ±100 for the full control effect; nearly all actives have a fitted effect of over 60% in size
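Inhibition is scored as reduced AlphaScreen emission. The BAZ2B/b-H3(5-23)K14Ac complex (50 nM each) in PBS pH 7.4, 0.01% Tween-20 meets compound (up to 110 uM) for 30 min at RT before bead addition.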
JMJD2A Tudor – JMJD2A Tudor domain (human) inhibition; O75164; Potency, µM (top dose mostly 114 µM), inactives show at the highest dose activity change, negative = inhibition, usual class: inhibitors; AlphaScreen JMJD2A-Tudor / H3K4me3 peptide binding; 4.4% of 390,000 active; note: % is set by controls: 0 for no effect and ±100 for the full control effect; nearly all actives have a fitted effect of over 50% in size
TDP1 block – TDP1 (human) enzyme inhibition | Q9NUW8 | recombinant TDP1, AlphaScreen DNA substrate cleavage | Potency, µM (doses to about 130 µM), for inactives: top-dose activity change, negative = inhibition, actives largely listed as inhibitors | 0.28% of 350,000 active | AID 485290; note: % is set by controls: 0 for no effect and ±100 for the full control effect; nearly all actives have a fitted effect of over 40% in size
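AlphaScreen read-out: signal falls as enzyme removes the 3' tyrosine-FITC from a 5'-biotinylated DNA oligo (15 nM, 5 min, RT). Enzyme was E. coli-made recombinant Tdp1 at 1 nM, exposed to compound for 15 min beforehand; beads 10 ug/ml, 10 min.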
* = called active by the depositor; [ ] = remark or other dose. Hits are enriched below; roughly 12% of the tested compounds scored in any of these assays. Calls come from the whole dose curve; as a rule, active = well fitted curve in the direction sought with a large enough effect; inconclusive = small, poorly fitted or top-dose-only effect, or another doubt; inactive = no such curve, though single readings can be large; an effect the other way counts as inactive or inconclusive. Potency is the fitted concentration of half-maximal effect.

How did CC1CN=C(Nc2ccccc2)S1 (stereo unspecified) do in these assays?
G9a inh: -35%[59 µM]; Sfp PPTase inh: 7%; HP1b binding inh: 25%; BAZ2B block: 3%; JMJD2A Tudor: 0%; TDP1 block: 3%

How did Cc1cc(/C=C2/C(=O)NC(=O)N(C)C2=O)c(C)n1-c1ccccc1 do in these assays?
G9a inh: inconclusive; Sfp PPTase inh: 0%; HP1b binding inh: 49%; BAZ2B block: -13%; JMJD2A Tudor: -27%; TDP1 block: -3%

How did COP(=S)(OC)Oc1ccc(Sc2ccc(OP(=S)(OC)OC)cc2)cc1 do in these assays?
G9a inh: inconclusive; Sfp PPTase inh: 40µM*; HP1b binding inh: 139%; JMJD2A Tudor: 113%

What do the screens show for `Cc1noc(C)c1C(=O)N1CCC2(CCCN(CC(C)C)C2)CC1`?
G9a inh: 7%[12.7 µM]; Sfp PPTase inh: 4%

Results for O=C(NC(=S)N1C[C@H]2C[C@H](C1)c1cccc(=O)n1C2)c1ccc(Cl)cc1 ?
G9a inh: inconclusive; Sfp PPTase inh: -15%; HP1b binding inh: 11%; BAZ2B block: -7%; JMJD2A Tudor: inconclusive

How did CCN(CC)c1ccc(N=Cc2c(O)n(-c3ccc(Cl)cc3)c(=O)[nH]c2=O)cc1 do in these assays?
Sfp PPTase inh: -22%; HP1b binding inh: 66%; BAZ2B block: -3%; JMJD2A Tudor: -12%; TDP1 block: 0%

Results for CCCCCCCCN=Cc1c(O)[nH]c(=O)[nH]c1=O ?
Sfp PPTase inh: -9%; HP1b binding inh: 27%; BAZ2B block: 2%; JMJD2A Tudor: -7%

Results for CC(C)(C)OC(=O)C(Br)CCBr (stereo unspecified) ?
Sfp PPTase inh: -10%; TDP1 block: 6%

Results for COc1ccc(CN2C(=O)NC(=O)/C(=C/c3cc(OC)c(OC)c(OC)c3)C2=O)cc1 ?
G9a inh: 45µM*; Sfp PPTase inh: 79µM*; HP1b binding inh: 4%; BAZ2B block: -13%; JMJD2A Tudor: -11%

Results for CC(=O)Nc1ccc(CC(=O)N2CCN(Cc3ccccc3)CC2)cc1 ?
G9a inh: -2%; Sfp PPTase inh: 2%; HP1b binding inh: 5%; BAZ2B block: -6%; JMJD2A Tudor: -9%; TDP1 block: 1%

Results for O=c1cccc2n1CC1CC2CN(Cc2c(Cl)cccc2Cl)C1 (stereo unspecified) ?
G9a inh: 35µM*; Sfp PPTase inh: -7%; HP1b binding inh: 8%; BAZ2B block: 56µM*; JMJD2A Tudor: -36%; TDP1 block: 3%

What do the screens show for `O=C(Cc1ccc(Cl)c(Cl)c1)N1CCCC[C@H]1CN1CCCC1`?
Sfp PPTase inh: -9%; TDP1 block: 12%[56.1 µM]

Results for Cc1nc2ccccc2c(=O)n1-c1cc([N+](=O)[O-])cc([N+](=O)[O-])c1 ?
G9a inh: 14%[59 µM]; Sfp PPTase inh: 19%; HP1b binding inh: 38%; BAZ2B block: -32%; JMJD2A Tudor: -8%

Results for O=c1c2ccccc2nc(/C=C/c2cccnc2)n1Cc1ccccc1 ?
Sfp PPTase inh: 32µM*; HP1b binding inh: inconclusive; BAZ2B block: 10µM*; JMJD2A Tudor: 22µM*; TDP1 block: 10µM*

High-throughput results deposited in PubChem BioAssay by National Center for Advancing Translational Sciences (NCATS).
